IL1B secr inh: blocks inflammasome-driven IL-1 beta release. hit rate 4.7% among 360,000. AID 743279. THP-1 LPS/ATP IL-1B secretion, AlphaLISA, 16 h; hits give low values. activity change, % at 57.5 µM; in the data active = activity change below about -50%; inconclusive = mostly about -30% to -49%
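Secreted IL-1B measured by AlphaLISA bead assay after 16 h compound exposure of THP-1 cells; compounds (final up to 57.5 uM) added 1 h before LPS (250 ng/mL) and ATP (1.25 mM) stimulation; lower signal means less secretion.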
HT1080NT lethal: kills 2HG-producing HT-1080-NT fibrosarcoma cells | HT-1080-NT fibrosarcoma viability, CellTiter-Glo ATP luminescence, 48 h | Potency, µM (series often up to 46.1 µM), most hits filed as cytotoxic | AID 686970 | hit rate 1.6% among 360,000;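 note: NT is the 2HG producing partner of a matched IDH1 knockdown line; nearly all actives have a fitted effect of over 55% in size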
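Read-out is CellTiter-Glo luminescence after 10 minutes at room temperature, following 48 hours' compound treatment of HT-1080-NT cells (750 cells/well, RPMI, 5% FBS, 37 degrees C).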
TDP1 cell noCPT: qHTS for Inhibitors of human tyrosyl-DNA phosphodiesterase 1 (TDP1): qHTS in cells in absence of CPT; DT40 Tdp1-/- hTDP1 cells, no CPT, ATP luminescence, 48 h; Potency, µM (highest dose often 46.2 µM), hits mostly inhibitors; hit rate 15% among 420,000; AID 686978, 2013; note: nearly all actives have a fitted effect of over 55% in size
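Seeded 400 DT40-hTDP1 cells/well (vehicle DMSO, no 20 nM CPT); pinned compounds; ≥48 hr at 37 °C; CellTiter-Glo luminescence as viability measure.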
DT40 TDP1 CPT: DT40-hTDP1 cell growth loss with CPT; chicken DT40 Tdp1-/-;hTDP1 cells + 20 nM CPT, ATP luminescence, 48 h; Potency, µM (titrated, usually from 46.2 µM), most hits filed as inhibitors; hit rate 12% among 420,000; AID 686979; note: nearly all actives have a fitted effect of over 55% in size
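Chicken DT40 Tdp1-/- cells stably complemented with human TDP1 were seeded at 400 cells/well in medium containing 20 nM camptothecin, exposed to pin-transferred compounds, and grown at 37 °C for at least 48 hr. Viability was read as ATP luminescence.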
12-LOX inh: blocks human arachidonate 12S-lipoxygenase. P18054. purified 12hLO, xylenol orange hydroperoxide absorbance. Potency, µM (top dose mostly 108 µM), hits mostly inhibitors. hit rate 1.1% among 580,000. AID 1671190
Target sequence (P18054 whole entry, looked up): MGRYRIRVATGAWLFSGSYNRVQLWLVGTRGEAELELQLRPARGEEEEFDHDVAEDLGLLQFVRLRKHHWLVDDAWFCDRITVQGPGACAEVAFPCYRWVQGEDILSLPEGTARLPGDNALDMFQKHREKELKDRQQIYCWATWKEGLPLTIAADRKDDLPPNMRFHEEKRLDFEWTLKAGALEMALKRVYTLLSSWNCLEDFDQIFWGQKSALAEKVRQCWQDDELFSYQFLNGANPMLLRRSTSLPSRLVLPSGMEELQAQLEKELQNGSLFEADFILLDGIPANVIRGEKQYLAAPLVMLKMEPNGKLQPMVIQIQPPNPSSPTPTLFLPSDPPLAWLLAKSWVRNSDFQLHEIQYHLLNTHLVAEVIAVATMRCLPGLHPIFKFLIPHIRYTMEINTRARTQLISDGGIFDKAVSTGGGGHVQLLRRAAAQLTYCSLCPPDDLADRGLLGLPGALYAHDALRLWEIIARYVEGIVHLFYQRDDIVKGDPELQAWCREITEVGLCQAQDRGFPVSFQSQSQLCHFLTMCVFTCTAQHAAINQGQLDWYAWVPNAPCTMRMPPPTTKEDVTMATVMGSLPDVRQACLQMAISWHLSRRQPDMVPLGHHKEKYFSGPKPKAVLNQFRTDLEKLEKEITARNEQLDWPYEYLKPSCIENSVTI
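Purified human 12hLO (150 nM final) in 25 mM Hepes, 0.01% Triton X-100, pH 7.0 was preincubated 15 min at room temperature with compound. Then 40 uM arachidonic acid was added, 30 min. Hydroperoxide was read by Fe-XO absorbance ratio 573/405 nm.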
HT1080 IDH1KD tx: toxicity to HT-1080 IDH1 knockdown cells (counter line); HT-1080 IDH1 knockdown viability, ATP luminescence, 48 h; Potency, µM (series often up to 46.1 µM), hits mostly cytotoxic; hit rate 2% among 360,000
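Cytotoxicity counter-line: IDH1KD HT-1080, 48 h, CellTiter-Glo. Curves classed by r2, magnitude and activity.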
Large screens that a line does not name were inactive. The sample as a whole holds a higher share of hits than the screen did. Unless noted, calls come from the whole dose curve; as a rule, active = well fitted curve in the direction sought with a large enough effect; inconclusive = small, poorly fitted or top-dose-only effect, or another doubt; inactive = no such curve, though single readings can be large; an effect the other way counts as inactive or inconclusive.

CCCCn1nc(C(=O)Nc2ncc(C)s2)c2ccccc2c1=O	none (no result: IL1B secr inh, HT1080NT lethal, TDP1 cell noCPT, DT40 TDP1 CPT, HT1080 IDH1KD tx)
CCC(C(=O)OC)n1nnc2sc(-c3ccccc3)cc2c1=O (stereo not given)	TDP1 cell noCPT 15µM, DT40 TDP1 CPT inconclusive (no result: IL1B secr inh, HT1080NT lethal, HT1080 IDH1KD tx)
CC(C)CCNC(=O)C1CCN(C(=O)CCc2ncc(-c3c(F)cccc3F)o2)CC1	none (no result: IL1B secr inh, HT1080NT lethal, TDP1 cell noCPT, DT40 TDP1 CPT, HT1080 IDH1KD tx)
Cn1c(=O)c2c(SCc3cccnc3)nc(CC(C)(C)C)nc2n(C)c1=O	TDP1 cell noCPT 18µM, DT40 TDP1 CPT 15µM
CC(C)(C)c1ccc(-c2nc(C#N)c(N3CCC(C(N)=O)CC3)o2)cc1	IL1B secr inh -94, HT1080NT lethal inconclusive, TDP1 cell noCPT inconclusive, HT1080 IDH1KD tx inconclusive
CCCCn1c(SCc2cccnc2)nc2c1c(=O)n(C)c(=O)n2C	TDP1 cell noCPT 16µM, DT40 TDP1 CPT 13µM
O=C(Nc1cnc2ccccc2c1)c1ccncc1	TDP1 cell noCPT inconclusive, DT40 TDP1 CPT inconclusive
COCc1oc2ccc(NS(=O)(=O)c3ccc(C)cc3)cc2c1C(=O)OC	TDP1 cell noCPT 2.31µM, DT40 TDP1 CPT 3.66µM (no result: IL1B secr inh, HT1080NT lethal, HT1080 IDH1KD tx)
CCOC(=O)c1csc(Nc2nc3ccc(F)cc3s2)n1	TDP1 cell noCPT 9.2µM, DT40 TDP1 CPT 21µM, HT1080 IDH1KD tx inconclusive
Brc1ccccc1N=Cc1ccc(-c2ccccc2)cc1	none (no result: IL1B secr inh, HT1080NT lethal, TDP1 cell noCPT, DT40 TDP1 CPT, HT1080 IDH1KD tx)
Cc1cccc(Cc2cnc(N3C(=N)SC(C)C3=O)s2)c1 (stereo not given)	IL1B secr inh -84.4, TDP1 cell noCPT 18.4µM, DT40 TDP1 CPT inconclusive
CCC(=O)N1CCc2cc(S(=O)(=O)NCCC(=O)Nc3cc(C)ccc3OC)ccc21	none (no result: IL1B secr inh, HT1080NT lethal, HT1080 IDH1KD tx)
c1ccc2c(OCCCN3CCCCCC3)cccc2c1	IL1B secr inh inconclusive, HT1080NT lethal inconclusive, TDP1 cell noCPT 23µM, DT40 TDP1 CPT 29µM, 12-LOX inh inconclusive
N/C(=N\OC(=O)c1ccc(=O)n(Cc2ccccc2)c1)c1ccccn1	TDP1 cell noCPT inconclusive, DT40 TDP1 CPT inconclusive
COc1ccc2[nH]c(=O)c(CN(C)C(=O)c3ccccc3F)cc2c1	none (no result: IL1B secr inh, HT1080NT lethal, TDP1 cell noCPT, DT40 TDP1 CPT, HT1080 IDH1KD tx)
C[C@@H]1CN([C@H](C)CO)C(=O)CCCn2nncc2CO[C@H]1CN(C)Cc1ccc2c(c1)OCCO2	TDP1 cell noCPT inconclusive
Cc1ccc2[nH]c(=O)c(CN(Cc3cccs3)Cc3nnnn3Cc3ccco3)cc2c1	TDP1 cell noCPT 17.8µM, DT40 TDP1 CPT inconclusive (no result: IL1B secr inh, HT1080NT lethal, 12-LOX inh, HT1080 IDH1KD tx)
O=C(CCN1C(=O)/C(=C\c2ccccc2)SC1=S)NNC(=O)c1ccccc1O	HT1080NT lethal inconclusive, TDP1 cell noCPT 26µM, DT40 TDP1 CPT 21µM, HT1080 IDH1KD tx inconclusive
O=C1COc2ccc(C(=O)/C=C/c3ccccc3)cc2N1	TDP1 cell noCPT 5.2µM, DT40 TDP1 CPT 5.2µM
Cc1nc2ccccn2c1C(=O)N/N=C/c1cc(C)n(-c2ccc(Br)cc2)c1C	TDP1 cell noCPT 20.6µM, DT40 TDP1 CPT 18.4µM
CCN(CC)c1sc(S(=O)(=O)c2ccccc2)nc1S(=O)(=O)c1ccc(C)cc1	TDP1 cell noCPT 15µM, DT40 TDP1 CPT inconclusive (no result: IL1B secr inh, HT1080NT lethal, HT1080 IDH1KD tx)
COc1ccc(Cl)cc1-c1ccc2c(c1)COCC(=O)N2C	none (no result: IL1B secr inh, HT1080NT lethal, TDP1 cell noCPT, DT40 TDP1 CPT, HT1080 IDH1KD tx)
O=C1OC(Nc2ccc3c(c2)OCO3)c2ccccc21 (stereo not given)	IL1B secr inh -124, HT1080NT lethal inconclusive, TDP1 cell noCPT 13µM, DT40 TDP1 CPT 22µM, 12-LOX inh inconclusive, HT1080 IDH1KD tx 18µM
FC(F)(F)c1ccc(N2CCN(c3ncnc4c3nnn4Cc3ccccc3Cl)CC2)cc1	TDP1 cell noCPT inconclusive, DT40 TDP1 CPT inconclusive

From PubChem
